These results are taken from the OligoGym collection.
Further: reference of the scale not given here.

The target of one test is CACNA1S. In words: pooled miR-30 sensor sort-seq; sequence = guide strand. As to conditions: shRNA.
For TTGGACAAGTCGGTGCACCTGA, the sensor-assay potency score (higher = more potent) is 0.00785. TACACGTAGTAGTAGCCCCTGC yielded a sensor-assay potency score (higher = more potent) of -0.425.

TCTTGTACTCAGTCTCTCCCTG: the sensor-assay potency score (higher = more potent) amounted to 0.136. The sequence TTCATCAGCATCTCAGTGGTGA returned a sensor-assay potency score (higher = more potent) of 0.298. Sequence TTGGTGATCTTGAAGATCCTCA had a sensor-assay potency score (higher = more potent) of 0.453.

Consider TTACCTTCCGTCTTGATCTTGA, for which the sensor-assay potency score (higher = more potent) turned out to be 0.578.

TCTGAAGTCCTCAACATCCATG came in with a sensor-assay potency score (higher = more potent) of -1.41. The same measure, in the same setting: the figure for TTGAGGTCCAGTCTTCCCCTGT is -0.528; for TTGAGGACAATCTCCACAGTGA it is -0.144; for TAGTATGCAAAGTTGGTGCCAC it is 0.194. On to TTGAGCAGGATGTAGTTGCCAC, for which the sensor-assay potency score (higher = more potent) is -0.202. Still for that read-out and setting: next, TACATCTTCATCAGCATCTCAG: -0.408; TATCTCAGCAAACTGGAGGGGT: -0.123; TTGATCAGCCTCATGACACGGA: 0.698. In turn, TTGAGGATCATCTCCAGGGTGA had a sensor-assay potency score (higher = more potent) of -0.175. On to TTGTCGAAGTGGAAGTCGCTGT, for which the sensor-assay potency score (higher = more potent) was -0.229.

TCTAGTTGCTGCTTCTCCCGGA: the sensor-assay potency score (higher = more potent) stood at 0.563. Still for that read-out and setting: the figure for TTGATCTTGAGTGCCGTGCGGA is -0.578. Still for that read-out and setting: next, TTTAAGGATCTGATTTCTCATG: -1.14; ATTAGATTCAAACTCATCGATT: -0.846; TTCAGCATCTCCACACAGGGTT: 0.136.

TTCCAGGAAGTTGTCCACCTGG came in with a sensor-assay potency score (higher = more potent) of -0.276. As to TAGTAGTATGCAAAGTTGGTGC, the sensor-assay potency score (higher = more potent) is -0.181. With ATACTGTACACATTGGCGCTGG, the sensor-assay potency score (higher = more potent) stood at 0.068.

A further test has as its target CACNA2D4. The test is described as above. The note with it: shRNA.
Turning to TCAGGTGTCAGGAACTTCCTGT, the sensor-assay potency score (higher = more potent) was found to be 0.631. As for TTGTAATAGTCGAACACCAGGG, the sensor-assay potency score (higher = more potent) was -0.554. The same measure, in the same setting: next, TAATAGTCGAACACCAGGGATT: -1.39; TTTATACCTGGATAGATCCTGA: -0.0984. Regarding TTGTTGTCGATGACGAAGCAGT, the sensor-assay potency score (higher = more potent) is -0.871.

In turn, TTGGAGATCAGAATGAACCCGT came in with a sensor-assay potency score (higher = more potent) of 0.657.

TCGATTGTCTCGGTCCGCCTGG came in with a sensor-assay potency score (higher = more potent) of -0.412. On the same count and under the same terms, next, TTTGACTTCTGTCGCCTCCTGC: -0.115. The same measure, in the same setting: the figure for TCTGTGATGCAGTAGATCCAGT is -0.578; for TATACTTCTCAAACACCGGCTC it is -0.108; for TTATACTTCTCAAACACCGGCT it is -0.014. TTCCAGAGGAATCTTGGCCTGT returned a sensor-assay potency score (higher = more potent) of 0.14.
